Columns and labels:
Conditions in all cases: concentration: 1 μM, replicates: in singlicate; n = 1
PRKCE = test system: PRKCE
PRKCH = test system: PRKCH
PRKCI = test system: PRKCI
PRKCQ = test system: PRKCQ
PRKD1 = test system: PRKD1
PRKD2 = test system: PRKD2
PRKD3 = test system: PRKD3
PRKG1 = test system: PRKG1
PRKG2 = test system: PRKG2
PRKR = test system: T1, PRKR
T1 construct: gene EIF2AK2
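Further: KINOMEscan kinase panel screen.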

Row | Structure (SMILES) | %Inh (PRKCE) [%] | %Inh (PRKCH) [%] | %Inh (PRKCI) [%] | %Inh (PRKCQ) [%] | %Inh (PRKD1) [%] | %Inh (PRKD2) [%] | %Inh (PRKD3) [%] | %Inh (PRKG1) [%] | %Inh (PRKG2) [%] | %Inh (PRKR) [%]
1 | Cl.c1ccc(Cn2cnc3cc(Nc4ncnc5ccccc45)ccc32)cc1 [GW272142] | 4 | 0 | 0 | 0 | 0 | 1 | 0 | 0 | 0 | 0
2 | CCC(=O)c1c(-c2ccccc2)c2cc(Cl)ccc2c(=O)n1Cc1cc(S(C)(=O)=O)n(CC(N)=O)n1 | 0 | 80 | 12 | 0 | 0 | 0 | 0 | 0 | 0 | 0
3 | Nc1nccc2scc(-c3ccc4c(c3)CCN4C(=O)Cc3ccccc3)c12 [GSK2576924] | 0 | 31 | 20 | 0 | 0 | 16 | 11 | 10 | 12 | 8
4 | Nc1n[nH]c2nnc(-c3ccccc3)c(-c3ccccc3)c12 [GW554060] | 15 | 14 | 16 | 12 | 0 | 0 | 17 | 0 | 0 | 0
